A short description of assay [1]: A High-Content qHTS Against Drug Library for the Identification of Small Molecules that Inhibit DYT1 Early Onset Primary Dystonia-Associated Cell Pathology (AID 1645839; calls by dose curve; also: series mostly up to about 46 µM). The essentials: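 Induced EGFP-delE TorsinA cells are imaged after 48 h of compound treatment. Punctate fusion-protein distribution gives the %pathology value, while nuclei counts flag toxicity. Wild-type EGFP-hTOR1A cells define the normal pattern.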

Assay [2] concerns the target Cytochrome P450 2D6 (Homo sapiens) (UniProt P10635). Nature of the assay: Cytochrome P450 family 2 subfamily D member 6 (CYP2D6) small molecule antagonists: luciferase biochemical (cell-free) qHTS assay (AID 1645840). Also: nearly all actives have a fitted effect of over 55% in size. Also: potency is read from the fitted curve at half-maximal effect. As to activity change, negative = inhibition: series mostly up to about 57 µM; % is scaled to controls: 0 for no effect and ±100 for the full control effect. The essentials:
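P450-Glo CYP2D6 system: proluciferin substrate converted by enzyme to luciferin, read by luminescence proportional to activity. Enzyme-substrate mix with compound 10 min at room temperature, then NADPH regeneration 1 h before detection reagent.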
For orientation: Quantitative high-throughput screening tests each substance at several concentrations.

Assay [3] has as its target Cytochrome P450 2C9 (Homo sapiens) (UniProt P11712). Description: Cytochrome P450 family 2 subfamily C member 9 (CYP2C9) small molecule antagonists: luciferase biochemical (cell-free) qHTS assay (AID 1645842). Also: nearly all actives have a fitted effect of over 55% in size. Also: potency is read from the fitted curve at half-maximal effect. As to activity change, negative = inhibition: series mostly up to about 57 µM; % is scaled to controls: 0 for no effect and ±100 for the full control effect. The procedure, abridged: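 P450-Glo CYP2C9 system: proluciferin substrate with enzyme in mix containing 0.4% BSA, 10 min at room temperature, then NADPH regeneration solution added and incubated 1 h at 37C. Detection reagent stopped reaction; luminescence read after 20 min as RLU.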

Assay [4] can be described thus: Primary qHTS for inhibitors of nuclear receptor binding SET domain protein 2 (NSD2) in an isogenic RCH-ACV NSD2 p.E1099K mutant (9B) (AID 1645876; active = well fitted curve in the direction sought with a large enough effect; an effect the other way counts as inactive or inconclusive; also: nearly all actives have a fitted effect of over 70% in size; also: potency is read from the fitted curve at half-maximal effect; as to activity change, negative = viability loss: % is scaled to controls: 0 for no effect and ±100 for the full control effect).
Assay [5] deals with N-terminal Xaa-Pro-Lys N-methyltransferase 1 (Homo sapiens) (UniProt Q9BV86). Nature of the assay: Confirmatory qHTS for Inhibitors of N-terminal methyltransferase 1 (NTMT1): MTaseGlo Assay (AID 1645874; active = well fitted curve in the direction sought with a large enough effect; an effect the other way counts as inactive or inconclusive; also: potency is read from the fitted curve at half-maximal effect; nearly all actives have a fitted effect of over 65% in size). The source says: Assay Submitter (PI): Rong Huang Ph.D.
Chain of N-terminal Xaa-Pro-Lys N-methyltransferase 1 (Homo sapiens) (Q9BV86 whole entry, looked up): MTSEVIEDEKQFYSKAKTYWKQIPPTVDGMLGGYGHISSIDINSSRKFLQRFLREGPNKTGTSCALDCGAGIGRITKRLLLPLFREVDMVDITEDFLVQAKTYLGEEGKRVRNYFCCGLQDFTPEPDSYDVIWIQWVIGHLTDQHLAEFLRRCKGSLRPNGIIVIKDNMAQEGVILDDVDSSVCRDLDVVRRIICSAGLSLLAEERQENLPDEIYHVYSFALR
Purdue University, West Lafayette, IN 47907
The N-terminal methytransferase 1 is the first methyltransferase that methylates protein alpha-N-amines and plays an important role in regulating cell mitosis, chromatin interactions and DNA repair. It is observed to be over-expressed in various cancer patient tissues like malignant melanoma and colorectal cancer tissues. Knockdown of NTMT1 in cancer cells causes cell mitotic defects and enhances sensitivity to DNA damaging chemotherapeutics. […] These critical cellular processes in which NTMT1 is implicated, coupled with emerging links to cellular dysfunction, strengthen the inference that NTMT1 is a compelling novel anticancer target. Progress have been made in understanding the molecular properties of NTMT1 and the biological consequences of protein alpha-N-terminal methylation, but there are no specific small molecule probes available for NTMT1 to fully characterize its MTase activity. To address this unmet need, a panel of assay is created and established to enable quantitative high-throughput screening (qHTS) for novel, potent, and selective small molecule NTMT1 inhibitors. Two orthogonal qHTS that use different reagents (ThioGlo vs. MTaseGlo) are developed for primary robotic screening against the NCATS chemical library of more than 400,000 small molecules. Identified inhibitors are reacquired, validated, and further characterized.
MTaseGlo Assay is a luminescence screen that measure the activity of methyltransferases based on the reaction product S-adenosyl homocysteine (SAH). The substrate SAM is converted to SAH upon enzyme activation. MTase-Glo reagent and detection solution convert SAH to ATP and measure the light from the luciferase reaction.
Materials: NTMT1 enzyme, substrate SPKRIA, control peptide RCC1-6 is provided by the Huang laboratory. […]
8; Reagent; 5 uL; Dispense 5 uL of 1x MTase-Glo Detection Solution (R) to allow for ADP to be converted to ATP which was then detected with a luciferase reaction. […]
11; Detection; Luminescence; Plates were read on ViewLux detector (PerkinElmer). […]

Results filed as inconclusive are left out. Unmarked numbers belong to inactive results. The source made the active and inactive calls. Unless noted, calls follow the shape of the dose curve; as a rule, active = well fitted curve in the direction sought with a large enough effect in the repeat runs; inconclusive = weak or mixed curves; inactive = no such curve, though single readings can be large; an effect the other way counts as inactive or inconclusive.

Chain of Cytochrome P450 2D6 (Homo sapiens) (P10635 whole entry, looked up): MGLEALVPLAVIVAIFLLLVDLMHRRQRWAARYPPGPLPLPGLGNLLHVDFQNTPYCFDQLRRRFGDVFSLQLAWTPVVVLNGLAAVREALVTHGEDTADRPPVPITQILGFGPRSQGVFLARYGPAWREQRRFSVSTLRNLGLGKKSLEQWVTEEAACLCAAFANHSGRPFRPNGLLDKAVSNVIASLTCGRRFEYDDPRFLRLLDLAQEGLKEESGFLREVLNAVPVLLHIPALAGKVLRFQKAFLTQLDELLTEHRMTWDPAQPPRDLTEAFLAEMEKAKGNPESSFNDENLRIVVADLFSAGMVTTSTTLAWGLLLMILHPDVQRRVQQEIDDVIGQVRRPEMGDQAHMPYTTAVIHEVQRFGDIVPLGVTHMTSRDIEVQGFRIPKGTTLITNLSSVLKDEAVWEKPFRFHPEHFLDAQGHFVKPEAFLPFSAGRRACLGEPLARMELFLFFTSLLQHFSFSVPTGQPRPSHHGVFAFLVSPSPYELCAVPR
Chain of Cytochrome P450 2C9 (Homo sapiens) (P11712 whole entry, looked up): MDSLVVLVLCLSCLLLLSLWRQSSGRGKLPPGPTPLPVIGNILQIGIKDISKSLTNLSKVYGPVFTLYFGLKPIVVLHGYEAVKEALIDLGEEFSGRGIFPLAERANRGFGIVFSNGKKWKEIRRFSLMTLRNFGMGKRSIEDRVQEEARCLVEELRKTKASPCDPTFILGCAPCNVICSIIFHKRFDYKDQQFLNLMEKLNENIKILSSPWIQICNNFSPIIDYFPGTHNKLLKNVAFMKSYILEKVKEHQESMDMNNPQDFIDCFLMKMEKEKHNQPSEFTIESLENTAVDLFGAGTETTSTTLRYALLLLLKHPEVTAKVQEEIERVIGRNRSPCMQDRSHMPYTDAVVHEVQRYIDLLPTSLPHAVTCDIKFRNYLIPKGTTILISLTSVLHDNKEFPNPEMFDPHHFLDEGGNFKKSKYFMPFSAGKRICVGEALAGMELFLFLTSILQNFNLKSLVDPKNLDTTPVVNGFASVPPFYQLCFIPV

Take `CN(C)CCCOC1(Cc2ccccc2)CCCCCC1`: the Potency entry in assay [1], in assay [3] and in assay [4] was “inactive” throughout. The Potency in assay [2] was 2.19 µM (active).
Turning to `CC1CC(=O)NN=C1c1ccc(NCC(C)(C)NCC(O)COc2cc(Cl)ccc2C#N)cc1` (configuration not stated), the Potency entry in assay [1] and in assay [4] was “inactive” throughout. The Potency in assay [2] is 0.871 µM (active); in assay [3], 0.977 µM (active).
On to `O=C(C1CCCCC1)N1CC(=O)N2CCCc3ccccc3C2C1` (configuration not stated), for which the Potency entry in assay [1] and in assay [2] was “inactive” each time. Moreover, in assay [3], the Potency is 6.17 µM (active).
Take `CCCC(=O)c1cc(O)c(O)cc1O`: the Potency result in assay [1] is “inactive”. Besides, the Potency in assay [2] was 31.7 µM (active).
In the case of `Nc1ccc(C(=O)OCC(O)CO)cc1` (configuration not stated), the Potency entry in assay [1], in assay [2], in assay [3] and in assay [4] was “inactive” each time.
Consider `CC(C)(C)C1CCC(CC2=C(O)c3ccccc3C(=O)C2=O)CC1` (configuration not stated), for which the Potency result in assay [1] and in assay [2] was “inactive” throughout. In addition, the Potency in assay [3] was 3.89 µM (active); in assay [4], 7.5 µM (active).
On to `NCC[C@H](O)C(=O)N[C@@H]1C[C@H](N)[C@@H](O[C@H]2O[C@H](CN)[C@@H](O)[C@H](O)[C@@H]2O)[C@H](O)[C@@H]1O[C@H]1O[C@H](CO)[C@@H](O)[C@H](N)[C@@H]1O`, for which the % pathology change, negative = correction in assay [1] is -0.271% [at 0.369 µM]. Moreover, the activity change, negative = inhibition is 10.7% [at 0.91 µM] in assay [2] and 1.19% [at 0.91 µM] in assay [3]. The activity change, negative = viability loss in assay [4] was 7.89% [at 0.588 µM].
As for `NC(=O)NS(=O)(=O)c1ccc(Cl)cc1`, the Potency result in assay [1], in assay [2] and in assay [3] was “inactive” each time.
Consider `COc1ccc([C@@H]2Sc3ccccc3NC(=O)[C@@H]2O)cc1`, for which, in assay [1], the Potency result is “inactive”. The Potency in assay [2] was 13.8 µM (active).
`CCN1CCN(C(=O)N[C@@H](C(=O)N[C@@H]2C(=O)N3[C@@H]2SC(C)(C)[C@H]3C(=O)O)c2ccccc2)C(=O)C1=O`: the Potency result in assay [1], in assay [2], in assay [3] and in assay [4] was “inactive” throughout.
Turning to `CN1Cc2cc(C(=O)N3CCC(C4CCNCC4)CC3)ccc2NC(CC(=O)O)C1=O` (configuration not stated), the Potency result in assay [1], in assay [2], in assay [3] and in assay [4] was “inactive” each time.
For the molecule `O=C1OC2(c3ccccc31)c1cc(I)c(O)c(I)c1Oc1c2cc(I)c(O)c1I`, the Potency entry in assay [1] is “inactive”. Besides, the Potency in assay [2] was 17.4 µM (active); in assay [3], 19.5 µM (active); in assay [5] it was 1.9 µM (active).
For the molecule `CCOC(=O)C(O)c1ccccc1` (configuration not stated), the Potency result in assay [1], in assay [2], in assay [3] and in assay [4] was “inactive” throughout.
Take `O=C(CCCl)NCc1ccccc1`: the Potency result in assay [1], in assay [2], in assay [3] and in assay [4] was “inactive” each time.
Take `CC(=O)O[C@@H]1CC2C3CCc4cc(OC(=O)c5ccccc5)ccc4C3CCC2(C)[C@H]1OC(C)=O` (some centres not stated): the Potency entry in assay [1], in assay [2], in assay [3] and in assay [4] was “inactive” in each case.
Take `COc1ccc2c(c1)CCCC2=O`: the Potency result in assay [1], in assay [2], in assay [3] and in assay [4] was “inactive” each time.
On to `O=C(Oc1ccccc1)c1cccc(C(=O)Oc2ccccc2)c1`, for which the Potency entry in assay [1] and in assay [4] was “inactive” throughout. For the same molecule, the Potency is 30.7 µM (active) in assay [2] and 6.48 µM (active) in assay [3].
As to `Cc1ccccc1N1CCN(CCc2nnc3n2CCCC3)CC1`, the Potency entry in assay [1], in assay [3] and in assay [4] was “inactive” in each case. In assay [2], the Potency is 13.8 µM (active).
Take `CCC1(c2cnc[nH]2)Cc2ccccc2C1`: the Potency entry in assay [1] and in assay [4] was “inactive” in each case. The Potency in assay [2] is 0.309 µM (active); in assay [3], 0.871 µM (active).
With `O=C(c1ccco1)N1CCNCC1`, the Potency entry in assay [1], in assay [2], in assay [3] and in assay [4] was “inactive” throughout.
On to `Cc1cc(O)c(C)c(C)c1O`, for which the Potency result in assay [1], in assay [2], in assay [3] and in assay [4] was “inactive” each time.
As for `Brc1ccccc1-c1ccccc1`, the Potency result in assay [1], in assay [2], in assay [3] and in assay [4] was “inactive” each time.
On to `O=C(O)CCCC[C@@H]1SC[C@@H]2NC(=O)N[C@@H]21`, for which the Potency entry in assay [1], in assay [2], in assay [3] and in assay [4] was “inactive” in each case.
In the case of `CC(C)=CCC/C(C)=C/CC/C(C)=C/CCC(=O)OC/C=C(\C)CCC=C(C)C`, the Potency result in assay [1], in assay [2], in assay [3] and in assay [4] was “inactive” each time.
For `COc1ccc(/C(C)=C/C(=O)O)c(OC)c1`, the Potency result in assay [1], in assay [2], in assay [3] and in assay [4] was “inactive” in each case.
For `CC(=O)Nc1c(I)c(NC(C)=O)c(I)c(C(=O)O)c1I`, the Potency result in assay [1], in assay [2], in assay [3] and in assay [4] was “inactive” throughout.
Take `CC(C)C(=O)Nc1cccc(C(F)(F)F)c1`: the Potency result in assay [1], in assay [2], in assay [3] and in assay [4] was “inactive” in each case.
As to `NS(=O)(=O)c1cc2c(cc1Cl)CN(C1CCCCC1)C2=O`, the Potency result in assay [1], in assay [2], in assay [3] and in assay [4] was “inactive” in each case.
As to `OC[C@]1(O)OC[C@@H](O)[C@H](O)[C@@H]1O`, the Potency entry in assay [1], in assay [2], in assay [3] and in assay [4] was “inactive” each time.
Regarding `CCOc1c(N2CCOCC2)cnn(C)c1=O`, the Potency entry in assay [1], in assay [2], in assay [3] and in assay [4] was “inactive” each time.
With `Cc1coc2ccccc2c1=O`, the Potency result in assay [1], in assay [2], in assay [3] and in assay [4] was “inactive” in each case.
Turning to `COC(=O)c1cc(Cl)ccc1OC`, the Potency result in assay [1], in assay [2], in assay [3] and in assay [4] was “inactive” in each case.

The values above are taken from PubChem BioAssay (NCATS).
